According to the supplement of paper PMC6555819:

Experiments:
Experiment in all cases: PBM binding z-score (relative to random genomic background probes); higher = stronger binding; sequences stand for … in GC…GCGATTGACAGCGTAGAATGAAGG
[1] = test system: FXR:RXRa (NR concentration 270 nM, RXRa partner concentration 90 nM)
How it was run: (§1)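 For binding z-scores, the reference was random background probes on custom Agilent 4×180K protein-binding microarrays. These arrays were incubated 1 h with ligand-free nuclear receptor dimers in PBS pH 7.4, 2% milk, 0.02% Triton X-100, 1 mM DTT, 0.2 mg/mL BSA and 0.4 mg/ml salmon testes DNA. Fluorescence was scanned after antibody detection of each partner (one per run) and regression-normalized.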

[2] = test system: LXRa:RXRa (NR concentration 270 nM, RXRa partner concentration 90 nM)
How it was run: as §1

[3] = test system: LXRa homodimer (NR concentration 270 nM)
How it was run: as §1

[4] = test system: LXRb:RXRa (NR concentration 270 nM, RXRa partner concentration 90 nM)
How it was run: as §1

[5] = test system: LXRb homodimer (NR concentration 270 nM)
How it was run: as §1

[6] = test system: PPARa:RXRa (NR concentration 270 nM, RXRa partner concentration 90 nM)
How it was run: as §1

[7] = test system: PPARg:RXRa (NR concentration 180 nM, RXRa partner concentration 90 nM)
How it was run: as §1

[8] = test system: PPARg:RXRa 270nM:90nM, anti-RXR (NR concentration 270 nM, RXRa partner concentration 90 nM)
How it was run: as §1

[9] = test system: PPARg:RXRa 30nM:10nM, anti-RXR (NR concentration 30 nM, RXRa partner concentration 10 nM)
How it was run: as §1

[10] = test system: PPARg:RXRa 90nM:30nM, anti-RXR (NR concentration 90 nM, RXRa partner concentration 30 nM)
How it was run: as §1

[11] = test system: PPARg:RXRa DBDmut IVT, anti-RXR (DBD mutation: RXRa K156A/R161A, NR concentration 270 nM, RXRa partner concentration 90 nM)
How it was run: as §1

[12] = test system: PPARg:RXRa IVT, anti-PPARg (NR concentration 270 nM, RXRa partner concentration 90 nM)
How it was run: as §1

[13] = test system: PPARg DBDmut:RXRa IVT, anti-PPARg (DBD mutation: PPARg1 K132A/R137A, NR concentration 270 nM, RXRa partner concentration 90 nM)
How it was run: as §1

[14] = test system: PPARg DBDmut IVT, anti-PPARg (DBD mutation: PPARg1 K132A/R137A, NR concentration 270 nM)
How it was run: as §1

[15] = test system: PPARg homodimer (NR concentration 180 nM)
How it was run: as §1

[16] = test system: PXR:RXRa (NR concentration 270 nM, RXRa partner concentration 90 nM)
How it was run: as §1

[17] = test system: PXR homodimer (NR concentration 270 nM)
How it was run: as §1

[18] = test system: RARa:RXR (NR concentration 270 nM, RXRa partner concentration 90 nM)
How it was run: as §1

[19] = test system: RARa homodimer (NR concentration 270 nM)
How it was run: as §1

[20] = test system: RARb:RXRa (NR concentration 270 nM, RXRa partner concentration 90 nM)
How it was run: as §1

Sequence | PBM binding z-score [1] | PBM binding z-score [2] | PBM binding z-score [3] | PBM binding z-score [4] | PBM binding z-score [5] | PBM binding z-score [6] | PBM binding z-score [7] | PBM binding z-score [8] | PBM binding z-score [9] | PBM binding z-score [10] | PBM binding z-score [11] | PBM binding z-score [12] | PBM binding z-score [13] | PBM binding z-score [14] | PBM binding z-score [15] | PBM binding z-score [16] | PBM binding z-score [17] | PBM binding z-score [18] | PBM binding z-score [19] | PBM binding z-score [20]
TCTTGTAGATCAACAGCAGGTTAAGAAAGATCGA | 0.263 | 0.476 | -0.0928 | 0.569 | -0.319 | 0.609 | -0.21 | 1.17 | 2.61 | 1.7 | 1.66 | 0.684 | -0.0164 | 0.918 | -0.793 | 0.178 | -0.2 | 0.544 | 0.0361 | 0.0725
CAAACTAGGTAAAAGGTCAAAGTCGAGCCAACCA | 6.21 | 6.09 | 4.59 | 5.87 | 2.23 | 6.92 | 12.1 | 10.2 | 11 | 11.4 | 7.05 | 7.46 | 2.77 | 1.52 | 3.65 | 5.33 | 1.53 | 6.52 | 2.55 | 4.87
TCGAGTAGGTTACCAATGGGGCATTCACCTTTCT | 0.403 | 1.81 | -0.322 | 1.57 | -0.26 | 1.55 | 0.512 | 1.43 | 1.26 | 1.47 | 3.38 | 2.75 | 0.0374 | 0.508 | 0.0872 | 0.579 | -0.637 | 1.1 | -0.777 | 1.13
ATATGTAGGTTAGCTGGGGTCAATCAGACTAGGC | 4.21 | 5.44 | 1.4 | 4.65 | 1.47 | 5.14 | 5.84 | 5.34 | 2.61 | 4.68 | 6.88 | 6.36 | 2.08 | 1.26 | 2.34 | 6 | 1.44 | 5.08 | 1.21 | 3.04
GTTCGGAGGACAAGGTCAGAGCTTTGTCCGTAGA | 1.57 | 1.48 | -0.204 | 0.904 | -0.834 | 2.16 | 0.427 | 1.29 | -0.266 | 0.514 | -0.0952 | 0.927 | -0.706 | -1.19 | 1.25 | 1.67 | -0.41 | 2.17 | -0.913 | 3.13
CGTCCAAGATCATAGGAGGTCAGTGAAGACAGAT | 1.56 | 2.77 | 1.2 | 2.26 | 0.134 | 2.69 | 0.898 | 0.559 | 0.251 | 0.198 | 0.389 | 1.23 | 0.673 | 0.577 | 1.4 | 2.93 | 0.844 | 2.62 | 0.513 | 2.25
ATCCCAAGGTGATCGTGAGGTCGTTGATACTAAC | 1.33 | 1.13 | 0.822 | 1.02 | -0.338 | 1.16 | 0.11 | 0.0594 | -0.299 | -0.346 | 0.258 | 0.592 | 0.328 | -0.0144 | 1.01 | 2.89 | 1.37 | 1.81 | 0.229 | 1.31
